Compound activity as filed in PubChem BioAssay.
PRC2 inh – EZH2 (human) methyltransferase inhibition; PRC2 H3K27 methylation, DELFIA TRF, 1 h; inhibition, % at 12.5 µM; hit rate 0.35% among 57,000; AID 651548;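 active = mean inhibition of replicates at least 50% and every single replicate also reaching 50%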;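 also: dimethyl H3K27 on biotinylated H3 21-44 peptide detected by antibody; plate controls were median neutral control wells for no effect and median positive control wells for full effect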
Target sequence (Q15910 whole entry, looked up): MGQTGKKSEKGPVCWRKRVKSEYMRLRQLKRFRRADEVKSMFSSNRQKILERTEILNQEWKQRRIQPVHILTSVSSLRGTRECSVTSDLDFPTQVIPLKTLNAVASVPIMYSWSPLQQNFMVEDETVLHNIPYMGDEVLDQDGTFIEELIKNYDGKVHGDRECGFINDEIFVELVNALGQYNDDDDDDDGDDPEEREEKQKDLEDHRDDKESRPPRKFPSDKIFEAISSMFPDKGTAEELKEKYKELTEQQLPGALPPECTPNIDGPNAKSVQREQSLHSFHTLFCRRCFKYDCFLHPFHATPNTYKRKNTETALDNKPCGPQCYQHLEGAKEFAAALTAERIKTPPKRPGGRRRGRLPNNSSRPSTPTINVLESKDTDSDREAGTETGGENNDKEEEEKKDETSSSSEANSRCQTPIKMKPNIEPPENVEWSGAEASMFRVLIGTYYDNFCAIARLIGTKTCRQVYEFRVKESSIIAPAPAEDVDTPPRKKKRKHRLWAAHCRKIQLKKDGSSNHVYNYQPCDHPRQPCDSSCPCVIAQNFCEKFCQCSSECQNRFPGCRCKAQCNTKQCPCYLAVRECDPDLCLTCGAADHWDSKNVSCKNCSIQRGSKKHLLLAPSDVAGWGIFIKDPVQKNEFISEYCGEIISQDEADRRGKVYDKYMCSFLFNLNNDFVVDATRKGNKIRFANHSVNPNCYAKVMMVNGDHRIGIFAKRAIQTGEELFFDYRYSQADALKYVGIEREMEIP
* = called active by the depositor. Shown is part of a subset that was picked to be rich in hits.

SMILES | PRC2 inh
CC(C)Sc1nc2sc3c(c2c2nnc(SCC(=O)c4ccccc4)n12)CCCC3 | 6
CCCCCCCC/C=C/CCCCCCCC(=O)NCCO | -16
Cc1ccc(=O)n(-c2ccccc2)c1 | -6
C/C(=C/C(=O)O)CCC1C(C)CCC2C(C)(C=O)C(O)CCC12C (stereo unspecified) | 15
O=S(=O)(NCc1ccccn1)c1cc(Cl)c(Cl)cc1Cl | 8
O=C(NC1CC1)C1=C[C@H](c2csc3ccccc23)C[C@H](OCc2ccc(CO)cc2)O1 | 4
O=C(O)CCCCCC(=O)N/N=C/c1ccc(Br)s1 | 15
COc1ccc([Si](C)(C)[C@H]2[C@H](CCn3cc([C@H](O)c4ccccc4)nn3)O[C@@]3(C(=O)N(C)c4c(Br)cc(C)cc43)[C@@H]2C)cc1 | 17
COc1ccc(C(=O)Nc2sc3c(c2C(=O)Nc2cccc(OC)c2)CCC3)cc1 | 18
CSc1ccccc1NC(=O)Cn1c(-c2nonc2N)nc2ccccc21 | -11
O=C1O[C@@H](c2ccccc2)[C@@H](c2ccccc2)N2[C@@H](c3ccc(OCCO)cc3)[C@]3(C(=O)Nc4ccccc43)[C@@H](C(=O)N3CCCCCCC3)[C@H]12 | -14
COc1ccc(NC(=S)Nc2cnn(C)c2C(N)=O)c(OC)c1 | 11
C=CCNC(=O)[C@H]1[C@@H]2C(=O)O[C@@H](c3ccccc3)[C@@H](c3ccccc3)N2[C@@H](c2ccccc2OCCO)[C@]12C(=O)Nc1ccc(C#CC3(O)CCCCCC3)cc12 | -27
O=[N+]([O-])c1cccc(-c2nn(-c3ccccc3)cc2CNCc2ccccc2)c1 | 21
CCOC(=O)c1c(NC(=O)Cn2cnc3ccccc3c2=O)sc2c1CCCC2 | 9
CC1(C)CC[C@]2(C(=O)O)CC[C@]3(C)C(=CCC4[C@@]5(C)C[C@@H](O)[C@H](O)C(CO)(CO)C5CC[C@]43C)C2[C@@H]1O (stereo partly specified) | 44
O=C(CSc1n[nH]c(-c2ccc(Cl)cc2Cl)n1)Nc1cccc(C(F)(F)F)c1 | 29
O=C1c2cccc3cccc(c23)N1Cc1ccc(F)cc1Cl | 60*
CSc1cccc(NC(=O)CSc2nnc(-c3ccc(Br)cc3)n2C)c1 | 13
Cc1ccc(F)c(NC(=O)CSc2nnc(C)s2)c1 | 6
Cc1ccc(C(=O)C2C(=O)C(=O)N(Cc3ccco3)C2c2ccc(F)cc2)o1 (stereo unspecified) | -30
COC(=O)c1cccc(NC(=O)CN(c2ccc(F)cc2)S(C)(=O)=O)c1C | -14
COc1ccc(NC(=O)CN2CCN(C(=O)c3ccco3)CC2)cc1 | 8
Cc1cc2c(cc1O[C@@H]1O[C@H](CO[C@@H]3OC[C@@H](O)[C@H](O)[C@H]3O)[C@@H](O)[C@H](O)[C@H]1O)C(=O)c1ccccc1C2=O | -6
CC(C)n1nnc(CC(=O)NN)n1 | -24
SMILES | PRC2 inh
C=C1C(=O)O[C@@H]2CC=C(CCC(C)O)C(C)C[C@@H]12 (stereo partly specified) | 7
COc1ccc(C2Oc3c(OC)cc(/C=C/COC4OC(CO)C(O)C(O)C4O)cc3C2CO)cc1OC (stereo unspecified) | -7
Cc1ccc(-c2cc(C(=O)NCc3cccnc3)c3cc(Br)ccc3n2)cc1 | -8
CCn1c(SCC(=O)Nc2cccc(SC)c2)nnc1-c1ccc(Br)cc1 | 38
C[C@@H]1CN([C@H](C)CO)S(=O)(=O)c2ccc(/C=C/c3ccccc3)cc2O[C@H]1CN(C)Cc1ccccc1 | 10
N#CC(OC1OC(COC2OCC(OC(=O)/C=C/c3ccc(OC4OC(CO)C(O)C(O)C4O)cc3)C(O)C2O)C(O)C(O)C1O)c1ccccc1 (stereo unspecified) | 90*
NC(=O)c1ccc2nc3ccsc3c(=O)n2c1 | 8
COC(=O)c1ccc(C2C(Oc3ccc(OC)cc3)C(=O)N2Cc2ccc(F)cc2)cc1 (stereo unspecified) | 51*
O=C(Cn1c(=O)oc2ccccc21)Nc1sc2c(c1C(=O)O)CCCC2 | 19
CCNC(=O)c1c(NC(=O)c2ccccc2[N+](=O)[O-])sc2c1CCCC2 | -2
C[C@@H]1CN([C@H](C)CO)C(=O)c2cc(NS(=O)(=O)c3cccs3)ccc2O[C@@H]1CN(C)Cc1ccccc1 | -6
COc1cc(/C=C/C=N/NC(=O)CCCCCCC(=O)Nc2ccccc2O)ccc1O | 8
COc1ccc([Si](C)(C)[C@@H]2[C@@H](CCO)O[C@]3(C(=O)N(C)c4ccccc43)[C@H]2C)cc1 | 12
C[C@@H]1O[C@@H](Oc2ccc(C3Oc4cc(O)cc(O)c4C(=O)C3O)cc2O)[C@H](O)[C@H](O)[C@H]1O (stereo partly specified) | 97*
Cc1ccc(NC(=O)CSc2nc3ccccc3s2)cc1C | 55*
O=C(CSc1n[nH]c(-c2ccco2)n1)Nc1ccc(F)cc1 | 0
O=C(NO)c1ccc(C(=O)N/N=C/c2cccc(Br)c2)cc1 | 22
COc1cc(-c2oc3cc(O)cc(O)c3c(=O)c2OC2OC(CO)C(O)C(O)C2O)ccc1O (stereo unspecified) | 56*
Cc1cc(C)nc(NS(=O)(=O)c2ccc(NC(=O)c3ccc(C(=O)c4ccccc4)cc3)cc2)n1 | 7
CCCCCCCNS(=O)(=O)c1cccc2c(Cl)cccc12 | 41
O=C(CNS(=O)(=O)c1ccc(Br)cc1)Nc1cccc2ccccc12 | 11
C/C=C/[C@@H](CCn1cc(CCO)nn1)[Si](C)(C)c1ccc(OC)cc1 | 13
O=S(=O)(Nc1ncccn1)c1ccc(NC(=S)Nc2ccc3c(c2)CCC3)cc1 | -4
O=C(Nc1ccc(S(=O)(=O)Nc2ncccn2)cc1)c1ccc(-c2ccccc2)cc1 | 28
Cc1cc2oc(=O)cc(CN(C)Cc3ccccc3)c2cc1C(C)C | 50*
SMILES | PRC2 inh
COc1cc2c(=O)c(-c3ccc(O)cc3)coc2cc1O[C@@H]1O[C@@H](C)[C@H](O)[C@@H](O)[C@H]1O | -20
COc1cc(/C=C/C(=O)CC(=O)/C=C/c2ccc(O)c(OC)c2)ccc1O | 10
Cc1cc(OCc2noc(CSc3ccc(C(F)(F)F)cn3)n2)cc(C)c1Cl | 40
C/C=C/[C@H](CC(=O)N(CCO)Cc1ccccc1)[Si](C)(C)c1ccc(OC)cc1 | 58*
COc1ccc(-n2c(C)c(C(C)=O)c3cc(OCC(N)=O)ccc32)cc1 | 24
CCOc1ccccc1C(=O)Nc1ccc(S(=O)(=O)Nc2nc(C)cc(C)n2)cc1 | -4
O=C(O)c1ccc(/C=N/NC(=O)c2ccccc2O)cc1 | 22
COC(=O)c1ccccc1NC(=O)c1ccc(COc2ccccc2)o1 | 53*
COc1ccc(NC(=O)CSc2nc3sc4c(c3c(=O)n2-c2ccccc2)CCCC4)c([N+](=O)[O-])c1 | 0
O=C(CSc1nc2ccccc2c(=O)[nH]1)Nc1ccc(Br)c(Cl)c1 | 55*
CC(=O)c1c(C)oc2ccc(N(C(=O)c3ccncc3)S(=O)(=O)c3ccc(F)cc3C)cc12 | 13
Cc1ccc(NC(=O)CCC(=O)c2ccc(Oc3ccccc3)cc2)cc1 | 52*
Cc1c(NC(=O)CCCC(=O)O)cccc1C(=O)O | -8
